Rango-impB inh – inhibitors of Rango-importin beta complex formation; Potency, µM (top dose mostly 92.2 µM), inactives show at the top dose inhibition of complex formation; actives 0.031% (n = 340,000); Q14974; Rango CFP/YFP FRET sensor + importin beta, 45 min;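 further: potency means the concentration at half of the fitted maximal effect; 0% = DMSO wells and 100% = buffer wells lacking importin beta; nearly all actives have a fitted effect of over 15% in size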
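FRET biosensor (snurportin 1 IBB flanked by EYFP and cerulean), 50 nM, with compound 5 min, then 0.125 microM importin beta in PBS, 1 mM DTT, 0.02% Tween-20, 0.1% BSA. CFP/YFP ratio read after 45 min at room temperature; pre-read flags interference.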
TSHR antagonist – human thyrotropin receptor antagonism; P16473; TSHR-expressing cells, TSH-stimulated cAMP HTRF, 2 h; hits give low values; activity change, negative = inhibition, % at 11.5 µM; actives 0.2% (n = 330,000); AID 504810;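 active means activity change below a set negative limit, meaning inhibition stronger than a set level, cut at about -70% in these data; inconclusive means activity change between two set negative limits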; further: on the % scale 0 is the no-effect control and ±100 the full control effect
Target sequence (P16473 whole entry, looked up): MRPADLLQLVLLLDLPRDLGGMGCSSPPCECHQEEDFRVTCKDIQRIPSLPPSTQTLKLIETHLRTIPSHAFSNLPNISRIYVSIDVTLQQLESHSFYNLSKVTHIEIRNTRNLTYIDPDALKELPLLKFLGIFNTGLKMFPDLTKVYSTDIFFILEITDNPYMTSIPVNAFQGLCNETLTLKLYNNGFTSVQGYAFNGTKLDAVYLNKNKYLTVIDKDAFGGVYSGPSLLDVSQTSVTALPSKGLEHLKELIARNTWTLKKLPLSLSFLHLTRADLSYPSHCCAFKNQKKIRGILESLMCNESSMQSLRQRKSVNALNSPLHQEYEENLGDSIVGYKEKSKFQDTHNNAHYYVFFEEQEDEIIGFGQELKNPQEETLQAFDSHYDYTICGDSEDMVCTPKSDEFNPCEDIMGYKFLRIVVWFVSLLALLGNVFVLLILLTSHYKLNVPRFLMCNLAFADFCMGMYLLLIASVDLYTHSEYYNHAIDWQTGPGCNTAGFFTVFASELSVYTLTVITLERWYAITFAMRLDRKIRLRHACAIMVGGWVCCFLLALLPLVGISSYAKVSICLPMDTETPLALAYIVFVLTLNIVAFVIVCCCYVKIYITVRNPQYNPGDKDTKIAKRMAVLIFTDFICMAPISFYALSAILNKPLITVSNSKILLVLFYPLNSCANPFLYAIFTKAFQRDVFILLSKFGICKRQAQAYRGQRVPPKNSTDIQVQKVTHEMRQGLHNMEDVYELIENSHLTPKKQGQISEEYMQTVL
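Read-out is FRET at 665 nm (cryptate excitation 337 nm) from a cryptate-tagged anti-cAMP antibody, competed by cell cAMP against cAMP-d2. Compounds are tested on freshly harvested TSHR cells challenged with 4nM TSH (EC80) for 2 hours at 37 deg C.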
Rango release inh – prevents RanGTP from dissociating the Rango-importin beta complex; Biochemical FRET Rango-importin beta, RanGTP-induced dissociation; actives 0.071% (n = 340,000); AID 540253; Potency, µM (top dose mostly 46.1 µM), without a hit: top-dose activity change, negative = inhibition; O95149+P62826; further: potency means the concentration at half of the fitted maximal effect; % of control where 0% means no effect; nearly all actives have a fitted effect of over 45% in size
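Quantitative HTS using a FRET biosensor: 0.1 uM Rango, 0.25 uM importin beta, 0.6 uM Ran, 2 mM GTP, 0.2 uM RCC1 final, PBS with DTT, Tween-20 and BSA. Post-read taken 45 min after Ran addition.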
Akt phos inh – Akt phosphorylation inhibition. actives 0.32% (n = 360,000). activity change, % for hits at 50 µM. Neuro2A IGF-stimulated pAkt S473 HTRF, 20 min; hits give low values. AID 651550; in the data active means activity change below about -80%; inconclusive means mostly about -51% to -80%; further: on the % scale 0 is the no-effect control and ±100 the full control effect
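Neuro2A cells in DMEM with 0.5% FBS, overnight at 37 deg C, given compound at single 50 µM final, then IGF (6 nM final) for 20 min at 37 deg C. Lysed; phospho-Akt Ser473 by HTRF after 24 h, 665/615 ratio.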
p53 reactivator – mutant p53 re-activation in reporter cells | H1299 p53-A138V BP100-luciferase reporter, luminescence, 24 h | Potency, µM (top dose mostly 92.2 µM), for inactives: top-dose activity change, positive = activation, usual class: activators | actives 0.063% (n = 320,000) | AID 504706; active means well fitted activation curve with a large enough effect; inconclusive means small, poorly fitted or top-dose-only effect; inactive means no such curve, though single readings can be large or run the other way; further: potency means the concentration at half of the fitted maximal effect; % of control where 0% means no effect; nearly all actives have a fitted effect of over 45% in size
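H1299 (p53-null), stable ts p53-A138V + BP100-Luc; 1000 cells/well, Opti-MEM/10% FBS; cpd 4 pt, 1:5; 24 h, 37 deg C, 5% CO2; detection reagent 10 min RT; luminescence.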
* = called active by the depositor; i = inactive; ? = inconclusive; · = no result shown. Shown are actives, neighbours in structure and some others; about 0.62% of the full set was active somewhere. Unless noted, the call rests on the fitted dose curve.

SMILES	Rango-impB inh	TSHR antagonist	Rango release inh	Akt phos inh	p53 reactivator
COc1ccc(N(CC(=O)Nc2ccccc2F)S(=O)(=O)c2ccc(OC)c(OC)c2)cc1	0%	-8	-4%	i	·
O=S(N1CCc2ccccc21)C12CC3CC(CC(C3)C1)C2 (configuration not stated)	1%	-8	-12%	i	-5%
Cc1ccc(C(=O)O)cc1N1C(=O)c2cccc3c([N+](=O)[O-])ccc(c23)C1=O	?	-73*	?	i	·
Oc1ccc2ccccc2c1SSc1c(O)ccc2ccccc12	·	15	·	·	·
O=C(c1ccccc1)c1ccc(C(=O)N2CCN(c3ccccc3O)CC2)cc1	·	·	·	i	·
CCN(C(=O)CSc1nnc(-c2ccccc2)o1)c1c(N)n(Cc2ccccc2)c(=O)[nH]c1=O	-1%	-109*	11%	i	-1%
CCSc1nnc(NC(=O)c2cc3c(s2)CCCC3)s1	3%	21	2%	-81%*	24%
CCc1ccc(C(=O)N/N=C/c2cccc3ccccc23)nc1	0%	-3	1%	i	32µM*
CC(C(=O)N1CCN(C(=O)c2ccco2)CC1)n1sc2ccccc2c1=O (configuration not stated)	-1%	2	10%	i	25%
CCN(CC(=O)NCc1ccc(F)cc1)c1ccc(S(C)(=O)=O)cc1[N+](=O)[O-]	1%	-4	0%	i	6%
COc1cccc(N2CCN(C(=O)C3CCN(C(=O)Nc4ccccc4)CC3)CC2)c1	·	·	·	i	·
CCOC(=O)Nc1nc(-c2ccccc2)c(C(=O)c2ccccc2)s1	0%	10	9%	·	9%
O=C(Nc1ccc(Cl)cc1)Nc1nnc(SCc2ccccc2)s1	0%	8	0%	i	28µM*
O=C(NCc1ccco1)/C(=C/c1ccc(C(F)(F)F)cc1)c1nc2ccccc2[nH]1	?	-7	18µM*	i	?
CC1=CC(=O)C(C(C)C)=C/C1=N/OS(=O)(=O)c1ccccc1	-1%	-98*	1%	i	-15%
COc1ccc(-c2ccc(-c3noc(C(C)C)n3)c(OC)n2)cc1	?	-20	0.0082µM*	i	12%
COc1ccc(-c2cc(-c3nc4ccccn4c3NCc3ccccc3)ccc2OC)cc1	?	-97*	26µM*	i	-9%
CN1CCN(C(=O)c2ccccc2N(Cc2ccccc2)S(=O)(=O)c2ccccc2)CC1	1%	1	2%	i	-13%
C#CCOc1ccc(/C=C2\SC(=S)N(Cc3cccnc3)C2=O)cc1	4%	-4	18%	i	35µM*
CCc1ccc([C@@H]2CC=C(C(=O)O)[C@H](c3ccccc3F)N2S(=O)(=O)c2ccc(C)cc2)cc1	2%	-5	3%	i	0%
C/C(=N/Nc1nc(-c2ccccc2)cc(-c2ccccc2)n1)c1ccc(N)cc1	·	-5	·	·	32µM*
C#C[C@]1(OC(C)=O)CCC2C3CCC4=CC(=O)CC[C@@H]4C3CC[C@@]21C (some centres not stated)	?	-88*	2%	i	9%
c1cncc(CNc2ncnc3ccc(-c4ccco4)cc23)c1	·	12	·	·	·
CCSc1nnc(NC(=O)c2ccc(Br)s2)s1	?	-18	11%	-81%*	?
O=C(c1sc2ccccc2c1Cl)N(Cc1ccco1)C1CCS(=O)(=O)C1 (configuration not stated)	?	3	18µM*	i	-11%
SMILES	Rango-impB inh	TSHR antagonist	Rango release inh	Akt phos inh	p53 reactivator
Clc1cnc(N/N=C/c2cccs2)c(Cl)c1	-2%	-1	-1%	-104%*	?
CCC(C)C(=O)Nc1c2c(nc3c1CCC3)CCCC2 (configuration not stated)	?	-11	0%	-101%*	0%
Clc1ccc(SCCn2cncn2)cc1	-3%	-4	12%	i	13%
Cc1ccc(-c2csc(NC(=O)c3ccc(C)o3)n2)cc1	2%	-18	-1%	i	-7%
Nc1c(C(=O)Nc2ccccc2F)sc2nc(Cc3ccccc3)cc(C(F)(F)F)c12	?	-5	?	-109%*	1%
c1ccc2c(c1)CCc1ccccc1C2=C1CCNCC1	0%	·	-11%	i	·
C=CCSc1nncn1/N=C/c1ccc(OC)cc1	-1%	-5	6%	-103%*	?
CC(=O)Sc1nc(-c2ccccc2)[nH]c1S(=O)(=O)c1ccc(C)cc1	3%	-7	9%	i	3%
Cc1ccc(F)cc1NC(=O)C1CC(=O)N(Cc2ccccc2)C1 (configuration not stated)	·	·	·	i	·
COC(=O)Nc1nc(-c2ccccc2)c(C(=O)c2ccc(Cl)cc2)s1	0%	-5	13%	-86%*	7%
CCCc1[nH]nc2c1C(Cc1ccccc1)C(C#N)=C(N)O2 (configuration not stated)	0%	0	-10%	-106%*	-2%
CCN(CC)CCCNc1nc(-n2nc(C)cc2C)nc2sc3c(c12)CC(C)(C)OC3	3%	-1	-16%	i	2%
CSc1nc(-c2ccc(C)cc2)[nH]c1S(=O)(=O)c1ccccc1	0%	-1	5%	-106%*	-8%
O=C(CCSc1nc(-c2ccco2)cc(C(F)(F)F)n1)NCC1CCCO1 (configuration not stated)	?	1	26µM*	i	-1%
COc1cc(CNC(C)C23CC4CC(CC(C4)C2)C3)cc(OC)c1OC (configuration not stated)	2%	-3	-8%	i	1%
Cc1cc(C(=O)COC(=O)c2ccc(O)cc2O)c(C)n1-c1ccccc1	-3%	?	-5%	i	?
CC(C)NC(=O)NS(=O)(=O)c1cnccc1NC1CC2CCC1C2 (configuration not stated)	4%	2	-3%	-107%*	7%
CCOc1cc(C(=O)Nc2nnc(S(=O)(=O)N3CCOCC3)s2)cc(OCC)c1OCC	0%	2	0%	i	-8%
O=[N+]([O-])c1ccc(S(=O)(=O)c2ccccc2)nc1	-3%	-98*	-1%	i	-14%
CSC1=NSC2=NC(=O)/C(=C\c3coc4ccccc4c3=O)C(=N)N12	?	-91*	?	i	0%
Cn1cnc([N+](=O)[O-])c1Sc1ccc(Br)cc1	-1%	20	15%	i	-24%
CCOC(=O)CSc1nnc([C@@H](NC(=O)OC(C)(C)C)C(C)C)o1	-2%	11	6%	i	-19%
Cc1ccc(C)c(S(=O)(=O)N2CCCOC2CNC(=O)C(=O)NCCC2=CCCCC2)c1 (configuration not stated)	0%	?	19%	i	-2%

Bioassay records: PubChem, National Center for Advancing Translational Sciences (NCATS)
